# Source: PubChem BioAssay (NCI)
# Compounds without any hit were thinned out: in the full panel of roughly 83,000, 20% have a hit.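 Results are percent growth after 48 hours of single-concentration exposure. 100 means growth as in untreated cells, lower positive values show inhibition; negative values down to -100 show cell death.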 Values without a mark were called inactive. Calls of active or inactive are those of the source. Rule for the calls: active = growth percent below 10; inactive = the rest.
# Tested on: MDA-MB-468 breast
# Assay: NCI-60 one-dose screen, 48 h (100 = growth as untreated, 0 = no growth, -100 = all killed)
# Conditions: 10 µM unless noted
row,SMILES,growth
1,O=C1C=Cc2ccccc2/C1=C/c1[nH]c(=O)[nH]c1O,41.5%
2,COc1ccc(/C=N/NC(=O)Cn2c(Cc3cccc4ccccc34)nc3ccccc32)cc1,92.4%
3,CC(=O)N(C)N=Nc1ccc(C)cc1,104%
4,O=C(NCN1C(=O)c2cccc3cccc(c23)C1=O)N1CCC(Cc2ccccc2)CC1,101%
5,CCOC(=O)c1cocc1C(=O)O,103%
6,COc1cccc(CNc2ccc3ncnc(Nc4ccc(F)c(Cl)c4)c3c2)c1,-19.6% (active)
7,O=C(Nc1ccc(Cl)c(Cl)c1)Nc1ccc(Cl)c([N+](=O)[O-])c1,-19% (active)
8,CC1=NC(c2ccc(Cl)cc2)C2=C(N1)/C(=C/c1ccc(Cl)cc1)CCC2 (centres undefined),75.8%
9,O=C(CCCCCCN1CC(=O)N2[C@@H](c3ccc(Cl)s3)c3[nH]c4ccccc4c3C[C@H]2C1=O)NO,30.7%
10,COc1cc(/C=C2\CCCC3=C2N=C2SC=NN2C3c2cc(OC)c(OC)c(OC)c2)cc(OC)c1OC (centres undefined),18.1%
11,c1cn2cc(-c3ccc4cn[nH]c4c3)nc(Nc3ccc(N4CCOCC4)cc3)c2n1,61.8%
12,O=S(=O)(NCCNc1nccc(-c2c(-c3cccc(F)c3)nc3occn23)n1)c1ccc(Br)cc1,67.7%
13,CCCC(=O)Nc1ccc2c(c1)CN1C(=O)c3ccccc3C1=N2,97.8%
14,C=CCn1c(SCC(=O)Nc2ccc(C(=O)/C=C/c3ccc(Cl)cc3)cc2)nnc1-c1ccc(Cl)c(Cl)c1,81.5%
